UBC9 SUMO inh: SUMOylation inhibition; hit rate 0.36% among 290,000; HTRF SUMOylation assay, SAE1/SAE2 + UBC9, in vitro; inhibition, % at 35 µM; in the data active = inhibition above about 50%, passing the limit was not always enough
H9c2 protect: myocardial damage modulation in H9c2 cells; H9c2 cardiomyocytes, H2O2 injury protection, ATPLite, 2 h; hit rate 0.63% among 360,000; protection from H2O2 cell death, % at 20 µM;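 active = compounds giving at least 50% protection of heart cells from peroxide-induced death in the single-dose screen, raw or plate-pattern-corrected value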;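 also: 0% = DMSO wells with peroxide and 100% = DMSO wells without peroxide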
ALR inh: human ALR oxidase inhibition via reduced H2O2. P55789. purified ALR, DTT oxidation, H2O2 HRP-luminol luminescence. inhibition, % (test concentration not listed). hit rate 3.8% among 290,000. AID 485317;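 active = mean replicate inhibition above about 79%, with every replicate also reaching it, limit read from the data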
NTR1 agonist: agonists of human neurotensin receptor NTR1. AID 493036. NTR1-U2OS beta-arrestin-GFP spot imaging, agonist mode. activation, % at 20 µM. hit rate 0.17% among 330,000;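 active = activation at or above 40% of the spot to cytoplasm intensity ratio, with at least 20 cells analyzed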;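 also: 0% = DMSO without peptide and 100% = 100 nM NTR1 peptide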
Target sequence (P30989 whole entry, looked up): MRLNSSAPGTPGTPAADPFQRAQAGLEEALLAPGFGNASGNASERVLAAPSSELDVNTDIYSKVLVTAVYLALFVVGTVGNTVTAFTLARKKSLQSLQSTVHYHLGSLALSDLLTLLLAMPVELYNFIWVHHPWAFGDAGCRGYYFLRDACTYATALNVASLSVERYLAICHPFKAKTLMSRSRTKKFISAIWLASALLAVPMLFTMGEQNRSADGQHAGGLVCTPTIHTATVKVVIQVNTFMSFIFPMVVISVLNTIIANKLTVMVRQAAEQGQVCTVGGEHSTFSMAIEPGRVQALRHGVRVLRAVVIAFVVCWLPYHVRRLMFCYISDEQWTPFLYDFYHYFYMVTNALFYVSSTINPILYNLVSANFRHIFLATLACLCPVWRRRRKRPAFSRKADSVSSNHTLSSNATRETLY
* hit, by the source's call; . = not tested or not shown. An excerpt weighted towards active compounds, which were near 3.9% of everything screened.

SMILES	UBC9 SUMO inh	H9c2 protect	ALR inh	NTR1 agonist
CC(C)OC(=O)c1ccc(NC(=O)CSc2nc3ncccc3[nH]2)cc1	-13	-15	98*	0
CCN(CC)c1ccc(NC(=O)COC(=O)COc2ccccc2[N+](=O)[O-])cc1	-2	1	99*	2
c1cn2c(NC3CCCC3)c(-c3ccc(N4CCOCC4)cc3)nc2cn1	19	-21	99*	-1
Cc1c(N2C(=O)c3ccc4c5c(ccc(c35)C2=O)CC4)c(=O)n(-c2ccccc2)n1C	56*	1	-20	1
CCOC(=O)C(=NC(C)CC)NNc1ccc(Br)cc1 (stereo not given)	3	4	99*	-2
COc1ccc(NC(=S)c2ccc(N(C)C)cc2)cc1	-1	-2	6	2
CCSc1nc(N2CCOCC2)c2c(c1C#N)CC(C)(C)N(C)C2	21	-4	.	0
Cc1noc2ncnc(N3CCCC3)c12	-3	12	1	0
COc1ccccc1NCCC(=O)OCC(=O)NC1CCCCCC1	-9	1	99*	0
Cc1ccc(C2NC(=O)c3c(sc(C)c3C)N2)c(O)c1 (stereo not given)	10	-2	92*	0
O=C(NCN1CCN(c2ccccc2)CC1)c1cnccn1	4	5	98*	-1
CC1CN(C(=O)Nc2ccc3snnc3c2)c2ccccc21 (stereo not given)	-3	-3	94*	2
Oc1c(Cl)cc(Cl)cc1CNc1nc2ccccc2[nH]1	0	-19	99*	6
COC(=O)C1=C(NC(=O)c2cccc(OC)c2)CCS1	9	2	97*	2
O=C(O)c1ccc(-c2nc(-c3ccccc3)c(-c3ccccc3)[nH]2)cc1	45	1	98*	1
CCN(CC)S(=O)(=O)c1cccc(NC(=O)CSc2nnc(N)s2)c1	4	-10	99*	2
O=C(N/N=C/c1ccncc1)c1cccc(N/N=C/c2ccncc2)c1	-8	32	96*	1
O=C(COC(=O)C1COc2ccccc2O1)NC(=O)Nc1ccc2c(c1)OCCO2 (stereo not given)	12	25	-15	-1
CCOC(=O)c1nn(-c2ccc(F)cc2)cc1O	-11	2	-2	-1
Cc1ccc(S(=O)(=O)NC(=O)Nc2ccc(N(C)C)cc2)cc1	-233	-17	86*	4
O=C(CCNS(=O)(=O)c1ccccc1C(F)(F)F)N1CCN(S(=O)(=O)c2cccc(Cl)c2)CC1	.	-2	0	2
COc1cccc2sc(Nc3nnc(-c4ccccc4Cl)o3)nc12	-116	0	86*	6
Cc1ccc(C(=O)CSc2nnc(-c3ccco3)n2Cc2ccccc2)cc1	31	-8	2	3
O=C(CSc1nc2c(c(=O)n1-c1ccc(Br)cc1)SCC2)Nc1nccs1	-24	7	99*	6
COc1ccc2oc(C)c(C(=O)Cn3ccnc3)c2c1	2	5	0	0
SMILES	UBC9 SUMO inh	H9c2 protect	ALR inh	NTR1 agonist
Cc1nc2ccccc2c(=O)n1/N=C/c1ccccc1Cl	-5	-4	-1	4
N#C/C(=C\C=C\c1ccccc1)C(=O)N1CCCC1	1	0	-1	2
COc1cc(C#CC#CCN2CCCCC2)ccc1O	17	-5	99*	0
COCCCn1c(SCC(=O)Nc2ccc(C(=O)OC)cc2)nc2ccccc2c1=O	-12	15	70	-1
Fc1ccc(/C=C2\CCCC3=C2Nc2ncnn2C3c2ccc(F)cc2)cc1 (stereo not given)	29	-7	.	46*
CNC(=S)NNc1nncc2ccccc12	7	-6	106*	1
O=C(O)CC1S/C(=N/N=C/c2ccc(-c3ccc(Cl)cc3[N+](=O)[O-])o2)NC1=O (stereo not given)	18	-7	82*	-2
Cc1ccccc1C(=O)Nc1cc(S(=O)(=O)N2CCCCC2)ccc1N1CCN(C)CC1	2	13	-3	2
COc1cccc(-c2nc(CS(=O)(=O)CC(=O)NCCC(C)C)c(C)o2)c1	4	6	25	3
Oc1c(Cl)cc(Cl)cc1CNc1ccccn1	0	-2	.	0
Cc1ccc(N2C(=O)C(Cl)=C(Nc3c(C)n(C)n(-c4ccccc4)c3=O)C2=O)cc1	13	3	26	0
O=C(O)Cn1c(SCc2cccc3ccccc23)nc2ccccc21	20	-2	98*	-2
Cc1cc(N2C(=O)C(O)=C(C(=O)c3cc4ccccc4o3)C2c2cccc(Br)c2)no1 (stereo not given)	8	15	98*	-1
CC1(C)Cc2ccccc2C(c2cc3ccccc3oc2=O)=N1	12	5	-7	-1
COc1cccc(C2=CC(=O)CC(C)(C)C2)c1OC	.	4	4	1
COc1cc(/C=C/C(=O)OCC(=O)N2c3ccccc3NC(=O)C2(C)C)cc(OC)c1OC	.	76*	.	-1
COc1ccc(NC(=O)CSc2nc(=O)n(CCN(C)C)c3c2CCCC3)cc1	.	1	-16	0
Cc1ccc(C(=O)N2CCC3(CC2)Oc2ccc(F)cc2C(=O)C32CC(c3cccnc3)=NO2)s1 (stereo not given)	11	12	0	-2
Cc1nc(NC(=O)C2CC2)sc1C(=O)Nc1ccc(Br)cc1	-14	3	.	2
O=C(CSc1cn(CC(=O)N2CCOCC2)c2ccccc12)N1CCOCC1	-10	1	-1	-1
COc1cc(/C=N/NC(=S)NCCN2CCOCC2)ccc1O	1	9	99*	5
Cc1ccccc1Nc1n[nH]c(=S)s1	.	-7	.	.
NCCCCCc1nnc(SCC(=O)Nc2cccc(Cl)c2)o1	7	11	92*	1
CC(OC(=O)c1cccnc1SCc1cc(=O)n2ccccc2n1)c1ccccn1 (stereo not given)	4	30	5	0
CC[C@H](C)/C=C(C)/C=C/c1cc2c(cn1)C(=O)[C@@](C)(OC(C)=O)C(O)=C2Cl	.	-4	.	.
Cn1c(=O)[nH]c(=O)c2c1nc(SCc1ccccc1Cl)n2CC(N)=O	2	-3	-2	-1
O=c1oc2ccccc2n1CSc1nc2ccccc2s1	-6	-17	-10	2
NS(=O)(=O)c1ccc(NC(=S)NCC2CCCO2)cc1 (stereo not given)	5	10	1	1
CCNc1ccc([N+](=O)[O-])cc1	14	-1	-5	-1
